According to the supplement of paper PMC10732440:
± gives the standard deviation of the averaged measurements.

System: Caenorhabditis elegans N2 infected with Nematocida parisii ERTm1
Assay: progeny production relative to DMSO uninfected control; higher = more progeny despite microsporidia infection (inhibition of infection with low host toxicity)
Details: infection time 6 days
How it was run: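 Values give progeny production relative to spore-free vehicle wells, as a percentage averaged across replicates. For each of three runs per compound and dose, 100 bleach-synchronised wild-type C. elegans L1 larvae per well were grown in 96-well plates with K-medium, E. coli OP50, 15,000 N. parisii spores/μL and compound at 100 μM or 40 μM in 1% DMSO. After 6 days of shaking at 21°C, worms were Rose Bengal-stained, flatbed-scanned and counted with WorMachine.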

SMILES | progeny production (40 µM) [%] | progeny production (100 µM) [%]
CCCCCOc1ccc(/C=C2\Oc3c(ccc(O)c3O)C2=O)c(O)c1 | 2.87 ± 0.23 | 11.2 ± 7
COc1nc2ccc(Br)cc2cc1[C@@H](c1ccccc1)[C@@](O)(CCN(C)C)c1cccc2ccccc12 | 7.24 ± 3.5 | 14.3 ± 4.9
O=S(=O)(Nc1ccc(O)cc1)c1cccc2cccnc12 | 5.85 ± 2.2 | 12 ± 6.6
O=C(CP(=O)(O)O)NCCc1cccc(Oc2ccccc2)c1 | 4.04 ± 0.94 | –
O=C(/C=C/n1cnc(-c2cc(C(F)(F)F)cc(C(F)(F)F)c2)n1)NNc1cnccn1 | 7.43 ± 4 | 14.1 ± 2.6
CN(C)[C@@H]1C(=O)C(C(N)=O)=C(O)[C@@]2(O)C(=O)C3=C(O)c4c(O)c(NC(=O)CN5CCCC5)cc(F)c4C[C@H]3C[C@@H]12 | 4.54 ± 0.11 | 6.16 ± 0.72
CC(=O)O[C@H]1C[C@@]2(C)[C@@H](C[C@@H](O)[C@H]3[C@@]4(C)CC[C@@H](O)[C@@H](C)[C@@H]4CC[C@@]32C)/C1=C(\CCC=C(C)C)C(=O)O | 6.24 ± 2.3 | 16.9 ± 9.1
Cc1ccc(Oc2ccccc2-c2csc(N=C3NCCCN3)n2)c(C)c1 | 4.22 ± 1.2 | 14.8 ± 12
CC(N)C12CC3CC(CC(C3)C1)C2 (centres undefined) | 3.85 ± 0.59 | 6.21 ± 1.8
CCCCN1C[C@H](O)[C@@H](O)[C@H](O)[C@H]1CO | 4.97 ± 3.5 | 13.9 ± 3.7
Cc1cc(-c2ccccc2)c(C(=O)C(=O)Nc2ccc(N3CCN(c4ncc(F)cn4)CC3)cc2)n1C | 2.94 ± 0.74 | –
COc1cc(NCc2ccc3nc(N)nc(N)c3c2C)cc(OC)c1OC | 2.11 ± 0.79 | –
COc1cc(C)c2c(Oc3cccc(C(F)(F)F)c3)c(OC)cc(NC(C)CCCN)c2n1 (centres undefined) | 4.23 ± 1 | –
CO/N=C(\C(=O)N[C@@H]1C(=O)N2C(C(=O)OCOC(=O)C(C)(C)C)=C(/C=C\c3scnc3C)CS[C@H]12)c1csc(N)n1 | 4.46 ± 2.2 | 13.1 ± 5.6
